Assay results taken from ChEMBL document CHEMBL3988442, “University of Dundee, Small-Polar-MMV Screening Library” (2021).
About 13,000 (27%) of roughly 48,000 compounds showed an effect of 50% or more. The list shows a part of the results.

Each compound was assayed on Wolbachia pipientis (assay: Anti-Wolbachia Cell-Based Screen). Conditions: 5 µM.
Assay type: functional
Design: scale not given: in the data most compounds retested in dose-response had high values

SMILES | Percent Effect [%]
Cc1cccnc1CN1CCN(C(=O)c2cc(Cl)c[nH]c2=O)CC1 | -31.74
Cc1oc(C(=O)O)cc1S(=O)(=O)Nc1cccc(-n2nccc2C)c1 | -0.5451
Cc1ccc2c(c1)SCC(=O)N2CC(=O)N1CCCC1c1nccs1 (stereo not given) | 15.48
CCC(NC(=O)c1ccco1)c1nc(C(F)(F)F)cs1 (stereo not given) | -6.981
CCN(CC)CC1CCN(Cc2ccn(C)c(=O)c2)CC1 | 118.1
CC(C(=O)N(C)Cc1ccc(Br)o1)n1cccn1 (stereo not given) | 0.6222
CN(Cc1noc2c1CCCC2)C(=O)C1CCOc2ccccc2C1 (stereo not given) | -27.45
CC(C)c1nnc2n1CCN(C(=O)c1ccc(Cn3cccc3)cc1)C2 | -2.793
COCCC(=O)N1C[C@H](C(C)C)[C@@H](N(C)C)C1 | 108.6
Cc1nc(C)c(C)c(N2C[C@@H](CN3CCCN(C)CC3)[C@@H](CO)C2)n1 | 1.463
CC(O)CN1CCc2onc(C(c3ccccc3)c3ccccc3)c2C1 (stereo not given) | -15.19
CCOCC1CC2(CCN(C(=O)CC3=CCCCC3)CC2)CO1 (stereo not given) | -15.26
CCN1CCC(NC(=O)CNC(C)Cn2cccn2)CC1 (stereo not given) | 5.956
Cc1cc(CN(C)C2CCCN(c3cccnn3)C2)on1 (stereo not given) | -2.461
CN1C(=O)CCC12CCCN(C(=O)c1ccncc1F)C2.O=C(O)C(F)(F)F (stereo not given) | 113.9
CCc1nnc(Nc2cc(C)nc(C3CN(C(C)=O)CCO3)c2)s1 (stereo not given) | 108.4
Cc1ccsc1C(=O)N1Cc2ncn(C)c2C(COCC2CC2)C1.O=C(O)C(F)(F)F (stereo not given) | 46.58
Cn1cncc1-c1nnc([C@H]2CCN(Cc3ncc[nH]3)C2)o1 | -1.708
CN(Cc1cnc(N)nc1)C(=O)C1CCN(C(=O)C2CCCC2)CC1 | -2.189
Cc1ccsc1CN(CCCN(C)C)Cc1ccccn1 | 97.01
CN(C)C(C(=O)NCC1(N(C)C)CCOCC1)c1ccccc1F (stereo not given) | -12.63
CCc1ccc(C(=O)NC2CCN(c3cnn(C)c3)C2=O)o1 (stereo not given) | 0.5002
c1nc(N2CCCC(Cn3cncn3)C2)c2sccc2n1 (stereo not given) | 164.6
CSC1(CNC(=O)NC(C)c2ccc(F)c(F)c2)CCOCC1 (stereo not given) | -14.87
CCOC(=O)C1CCCCN1Cc1c[nH]nc1-c1cc2ccccc2o1 (stereo not given) | 10.01
CN(C)C(=O)N1CCCn2nc(CNC(=O)CCc3cccs3)cc2C1 | 2.264
CN(Cc1cc[nH]n1)C(=O)C1CC(=O)N(Cc2ccncc2)C1 (stereo not given) | 23.6

SMILES | Percent Effect [%]
Cc1nnc2n1CCN(Cc1csc(CC(=O)N(C)C)n1)C2 | -5.269
CN1CCC(c2cnc(NCc3nccn3C)cn2)CC1 | 131.5
Fc1ccc(CN2CCCC2c2cncc(-n3ccnc3)n2)cc1 (stereo not given) | -7.107
Cn1cccc1CN1CCC2(CCCN(C(=O)c3cccnc3)C2)CC1.O=C(O)C(F)(F)F.O=C(O)C(F)(F)F | 3.692
CN(C)c1ncc(CN2CCC(c3nnsc3S(C)(=O)=O)CC2)cn1 | -8.857
CCc1c(C)sc(NC(=O)CN2CCOCC2)c1C(=O)OC | 123.3
CN(C)c1ncnc2c1CCN(S(=O)(=O)c1cccc3nsnc13)C2 | 10.74
COCCCN1CC2(CCCN(CCn3cc(Cl)cn3)C2)CCC1=O (stereo not given) | 116.7
O=C(O)C(F)(F)F.O=C(c1cc[nH]n1)N1CCC(F)(F)C2(CCN(c3ccccn3)C2)C1 (stereo not given) | -20.89
Cc1ccc(CN2CC[C@@H]3OCCN(S(C)(=O)=O)[C@H]3CC2)s1.O=C(O)C(F)(F)F | 114.1
COCC1CN(Cc2ccncc2)Cc2nnn(CC3CC3)c21.O=C(O)C(F)(F)F.O=C(O)C(F)(F)F (stereo not given) | -5.053
Cc1nnc([C@@]23CCO[C@@H]2CCN(S(C)(=O)=O)C3)o1 | -9.969
CCc1nc(N)nc(N2CCCC3(CCN(C)CC3)CC2)c1C | 62.58
Cc1cc(C)cc(C2(C(=O)NCC(C)CN3CCCC3=O)CC2)c1 (stereo not given) | 2.33
CCCn1c(O)nnc1SCC1OCCc2ccccc21 (stereo not given) | 5.121
COc1cc(NCc2ncc[nH]2)ccc1Br | 2.622
COCCOc1ccnc(-c2noc([C@@H]3CCCN3C(C)C)n2)c1 | -15.24
CCNC(=O)c1cnc(Sc2nccn2C)c(Cl)c1 | -8.333
Cc1cccnc1N1CCN(C(=O)C(C)n2ccnc2C(C)C)CC1 (stereo not given) | -23.9
Cc1cccc(C(=O)NCC2CCS(=O)(=O)C2)n1 (stereo not given) | 20.7
CCOC(=O)c1coc(N2CCN(Cc3cc(C)cc(C)c3)C(=O)C2)n1 | -24.84
CN(C)C(=O)c1n[nH]c2c1CN(Cc1ccccn1)CC2.O=C(O)C(F)(F)F | -21.72
O=C(O)C(F)(F)F.O=C(O)C(F)(F)F.c1ccc(CN2CCC3(CC2)CC(Oc2cccnc2)C3)nc1 | -13.53
CC(C)(C)c1nnc(CN2CCCC(c3cc(C(N)=O)[nH]n3)C2)o1 (stereo not given) | 1.877
O=C(CN1C(=O)CCC1=O)N1CCOCC1 | -0.7877
Cc1csc(N2CCCN(C(=O)c3cccs3)CC2)n1 | 5.258
CN1C(Cn2cccn2)C[C@@H]2CN(C(=O)c3cccc(C#N)c3)CC[C@@H]21.O=C(O)C(F)(F)F.O=C(O)C(F)(F)F (stereo not given in full) | 118.1

SMILES | Percent Effect [%]
Cc1nc2c(c(=O)[nH]1)CCN(C(=O)c1cccc3nccnc13)C2 | 104.9
O=C(c1cccc(OC2CCCC2)c1)N1CCCC(n2cncn2)C1 (stereo not given) | -3.661
CCC(=O)N1CCCC(c2nc(N(C)C)ncc2-c2ccc(F)cc2)C1 (stereo not given) | 103.1
CN(C)S(=O)(=O)Nc1ccc(Oc2ccc3c(c2)OCO3)cc1 | 102.4
CCn1c(C)cc(C(=O)N2CCCC(n3nc(C)nc3C)C2)c1C (stereo not given) | -3.865
CCc1nc(C2CCCN2Cc2nccn2Cc2ccccc2)no1 (stereo not given) | 3.12
Cc1sc2c(C3CCNCC3)nc(Nc3cccc(F)c3)n2c1C.Cl | 83.53
CC(=O)N1CCN(C(=O)CN2CCN(c3cccc(C)c3)CC2)CC1 | 4.87
CCCc1cc(NCCn2cccn2)n2nccc2n1 | -0.5952
CCN1CCc2c(sc3c2C(=O)NC(/C=C\c2ccccc2)N3)C1 (stereo not given) | 141.7
CN(C(=O)COc1ccc(F)cc1)[C@@H]1CS(=O)(=O)C[C@H]1O | 1.163
CCOC(=O)CN(CC(F)(F)F)C(=O)c1nc(C)n2ccccc12 | -24.45
O=C(NCc1ccccc1CN1CCC(O)CC1)Nc1ccccc1 | 6.714
O=C(c1cccnc1)N1C[C@@H]2CN(CCN3CCCC3)C(=O)[C@@H]2C1 | -1.372
CC(=O)N1CCC(NC(C)c2cnn(-c3ccc(F)cc3F)c2C)CC1 (stereo not given) | -2.797
Clc1ccccc1Cn1cc(CNC2CCc3ncnn3C2)cn1 (stereo not given) | 121.3
CC(C)N1CCc2ncn(C)c2C1C(=O)N1CCOCC1.O=C(O)C(F)(F)F (stereo not given) | -11.58
CCN(CC)C(=O)[C@@H]1C[C@@H](NC(=O)c2ccoc2)CN1C | 5.596
N#Cc1c(Cl)nsc1NCc1ccc(N2CCSCC2)cc1 | -6.213
CCS(=O)(=O)N1Cc2ncn(CC3CC3)c2C(COC)C1 (stereo not given) | 96.93
CC(C)NC(=O)CN(C)C(=O)c1csc(Cc2ccccc2F)n1 | 122.3
Cc1ccc(CN2CCC3(CC2)CCN(Cc2ccco2)CC3)cc1.O=C(O)C(F)(F)F.O=C(O)C(F)(F)F | 0.5302
CS(=O)(=O)Nc1cccc(CNC(=O)c2cccs2)c1 | 8.71
COCc1ncn2c1CN(C(=O)c1ccc3ccccc3n1)CC2.O=C(O)C(F)(F)F | 86.38
CC[C@@H]1N(Cc2ccc(F)cc2)CCC[C@]12CCC(=O)N2CCOC.O=C(O)C(F)(F)F | 105
O=C([C@H](O)c1ccccc1)N1CCN(c2cccc(Cl)c2)C(=O)C1 | -7.931
CCC1CN(Cc2nnc(C3CC3)o2)CCN1CCOC (stereo not given) | -15.54

SMILES | Percent Effect [%]
CC(C)CCN1CCC2(CC1)CN(C(=O)c1cnccn1)CCO2.O=C(O)C(F)(F)F | -8.642
c1cc(CNc2nnc(Cc3ccsc3)o2)cs1 | -17.73
CCC(CC)(CC(=O)OC)NC(=O)Nc1nnc(-c2ccccn2)s1 | -2.114
COc1ccc(Br)c(C(=O)NCC2CCN(C(=O)c3ccoc3)CC2)c1 | -6.269
Cc1nnc(C(C)N2CCCN(Cc3ccc(F)cc3)CC2)o1 (stereo not given) | 92.55
CCS(=O)(=O)c1ccc(N2CCC(NC(=O)C(C)SC)CC2)cc1 (stereo not given) | 6.219
CC(=O)N1CCCC2(C1)CN(c1nncs1)CCO2.O=C(O)C(F)(F)F (stereo not given) | 117
Cn1ccnc1CN1CCC2(CC1)CC(Nc1ccccn1)CO2 (stereo not given) | -5.655
COC[C@@]12CCC[C@@H]1CN(C(=O)N1CCCC1)C2 | 106.2
CC(SCCS(C)(=O)=O)c1nc(Cc2ccc(F)cc2)no1 (stereo not given) | -13.13
OCCOc1ccc(NCc2cccc3cccnc23)cn1 | -13.71
Cc1cc(NC(=O)CN2CCn3c(nnc3-c3ccccc3)C2)no1 | 6.417
CC(C)n1cc(C(=O)NCCc2cn3ccsc3n2)cn1 | -2.025
CC(c1ncc(C(C)(C)C)o1)N1CCN(Cc2ccc(Cl)s2)CC1 (stereo not given) | -10.01
Clc1cc(Cl)cc(CN2CCC(NCc3ncc[nH]3)CC2)c1 | 21.36
Cc1ccsc1CNC(=O)c1ccc(N2CCOC2=O)cc1 | 25.75
Cc1ccsc1-c1nccn1CCN1CCCCC1CO (stereo not given) | 8.185
COc1ccc(C(=O)N2CC(=O)N(C3CCC3)CC(O)C2)cc1OC (stereo not given) | 103.9
COCc1nc(C2CC2)nn1-c1cc(Cl)ccc1OC | -14.4
O=C(c1cc(-c2cccs2)nc2ccccc12)N1CCN(CCO)CC1 | 26.12
Cl.Cl.c1c(CN2CCCCC2)nc2n1CCNC2 | 4.844
COc1cc(Cl)c(C)cc1-n1nnc(C(=O)O)c1-c1ccncc1 | -11.88
CC(C)N1CC(NC(=O)c2ccc(Cl)s2)CC1=O (stereo not given) | 98.39
CN1C[C@@H](C(=O)N2CCOCC2)[C@@]2(CCc3ccccc3C(=O)N2)C1 | 147.9
